Assay results: the supplement of paper PMC6992640
± gives the standard deviation of the averaged measurements.

How the values were obtained:
Assay in all cases: cell viability (% of vehicle); higher = less cytotoxic
Conditions in all cases: 10 µM; 72 h
HCI01 = tested on: HCI01 (cells of a triple-negative basal-like breast cancer xenograft)
HCI03 = tested on: HCI03 (cells of an ER-positive luminal breast cancer xenograft)
HCI09 = tested on: HCI09 (cells of a triple-negative luminal androgen receptor type breast cancer xenograft)
HCI11 = tested on: HCI11 (cells of an ER-positive luminal breast cancer xenograft)
HCI13 = tested on: HCI13 (cells of an ER-positive luminal breast cancer xenograft)
HCI16 = tested on: HCI16 (cells of a triple-negative basal-like breast cancer xenograft)
UCD52 = tested on: UCD52 (cells of a triple-negative basal-like breast cancer xenograft)
WHIM2 = tested on: WHIM2 (cells of a triple-negative basal-like breast cancer xenograft)
WHIM30 = tested on: WHIM30 (cells of a triple-negative basal-like breast cancer xenograft)
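Also: PDX cells carrying CMV promoter-driven luciferase, viability read as total photon flux per second by IVIS imaging following D-luciferin, vehicle control 0.1% DMSO.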

| SMILES | cell viability (HCI01) | cell viability (HCI03) | cell viability (HCI09) | cell viability (HCI11) | cell viability (HCI13) | cell viability (HCI16) | cell viability (UCD52) | cell viability (WHIM2) | cell viability (WHIM30) |
| --- | --- | --- | --- | --- | --- | --- | --- | --- | --- |
| Cl.Cl.Clc1ccc(Nc2nnc(Cc3ccncc3)c3ccccc23)cc1 [Vatalanib (PTK787) 2HCl] | 136 ± 53 | 104 | 54.7 ± 2.1 | 92.3 | 45.8 ± 8.3 | 76.5 | 55.4 ± 5 | 46 ± 19 | 93.2 ± 2.6 |
| CC(C)(Oc1ccc(CCNC(=O)c2ccc(Cl)cc2)cc1)C(=O)O [Bezafibrate] | 108.4 ± 0.24 | 101 | 95.5 ± 17 | 104 | 97.3 ± 2.6 | 123 | 101 ± 8.8 | 112 ± 14 | 113 ± 6.7 |
| Cl.Cl.O=C(O)COCCN1CCN(C(c2ccccc2)c2ccc(Cl)cc2)CC1 (stereo unspecified) [Cetirizine DiHCl] | 111 ± 5.7 | 118 | 98.4 ± 0.98 | 103 | 147 ± 6.2 | 116 | 78.6 ± 6.7 | 90.1 ± 1.9 | 109 ± 7.9 |
| Cl.NCCS [Cysteamine HCl] | 112 ± 4.3 | 112 | 93.4 ± 4.4 | 95.8 | 79.5 ± 5.4 | 108 | 92.8 ± 18 | 102.7 ± 1 | 102 ± 7 |
| CC(=CC(=O)OCCCCCCCCC(=O)O)CC1OCC(CC2OC2C(C)C(C)O)C(O)C1O (stereo unspecified) [Mupirocin] | 97.5 ± 17 | 129 | 86.5 ± 23 | 90.6 | 89.6 ± 9.9 | 101 | 84.2 ± 3.4 | 81.9 ± 12 | 113.3 ± 0.3 |
| CO[C@H]1C(=O)[C@]2(C)[C@@H](OC)C[C@H]3OC[C@@]3(OC(C)=O)[C@H]2[C@H](OC(=O)c2ccccc2)[C@]2(O)C[C@H](OC(=O)[C@H](O)[C@@H](NC(=O)OC(C)(C)C)c3ccccc3)C(C)=C1C2(C)C [Cabazitaxel] | 78.1 ± 51 | 113 | 66.2 ± 5.4 | 89.2 | 106 ± 5.1 | – | 70.3 ± 4.9 | 72 ± 11 | 107 ± 4.8 |
| CC(C)(C(=O)O)c1ccc(C(O)CCCN2CCC(C(O)(c3ccccc3)c3ccccc3)CC2)cc1.Cl (stereo unspecified) [Fexofenadine HCl] | 127 ± 32 | 129 | 115 ± 1.6 | 96.4 | 131 ± 6.2 | 120 | 87.7 ± 9.4 | 84.5 ± 14 | 108 ± 14 |
| NC(=O)c1cn(Cc2c(F)cccc2F)nn1 [Rufinamide] | 93.3 ± 16 | 137 | 106 ± 14 | 99.1 | 103 ± 10 | 106 | 96.9 ± 3.1 | 93.3 ± 18 | 124 ± 1.8 |
| CNCc1ccc(-c2[nH]c3cc(F)cc4c3c2CCNC4=O)cc1.O=P(O)(O)O | 161.1 ± 0.84 | 104 | 76 ± 12 | 85.9 | 145 ± 9.1 | – | 126 ± 39 | 173 ± 26 | – |
| Cc1cc(C2CCCCC2)n(O)c(=O)c1 [Ciclopirox] | 93 ± 59 | 67.7 | 26.8 ± 3.4 | 51.7 | 73.9 ± 3.7 | 117 | 92.7 ± 3.6 | – | 94.5 ± 12 |
| O=c1sn(-c2cccc3ccccc23)c(=O)n1Cc1ccccc1 [Tideglusib] | 119 ± 20 | 114 | 98.2 ± 11 | 96.3 | 95.7 ± 14 | 94.7 | 78.4 ± 1.8 | 86.22 ± 0.6 | 131 ± 9.7 |
| Clc1ccccc1C(c1ccccc1)(c1ccccc1)n1ccnc1 [Clotrimazole] | 82.5 ± 21 | 70.8 | 55.1 ± 39 | 95.1 | 85.5 ± 21 | 79.8 | 79.6 ± 8.2 | 73.7 ± 16 | 125 ± 1 |
| Cl.NCCc1ccc(O)c(O)c1 [Dopamine HCl] | 112 ± 25 | 103 | 113 ± 37 | 84.4 | 59 ± 2.7 | 125 | 93.6 ± 0.5 | 56 ± 2.1 | 128 ± 6.4 |
| C=CCNC(N)=S [Allylthiourea] | 96.4 ± 7.7 | 118 | 94.1 ± 19 | 97.4 | 64.8 ± 14 | 107 | 129 ± 35 | 108 ± 35 | 130 ± 8 |
| C#CC1(O)CCC2C3CCc4cc(OC)ccc4C3CCC21C (stereo unspecified) [Mestranol] | 131 ± 12 | 136 | 94.681 ± 0.043 | 106 | – | 104 | 71.2 ± 21 | 159 ± 12 | 121.2 ± 0.15 |
| O=C(CCCN1CCN(c2ccccn2)CC1)c1ccc(F)cc1 [Azaperone] | 119 ± 25 | 114 | 96.7 ± 2.1 | 121 | – | 151 | 66.9 ± 13 | 98.3 ± 4.7 | 85.8 ± 2.8 |
| CO[C@@]1(NC(=O)[C@H](C(=O)[O-])c2ccc(O)cc2)C(=O)N2C(C(=O)[O-])=C(CSc3nnnn3C)CO[C@@H]21.[Na+].[Na+] [Moxalactam (sodium salt)] | 116 ± 30 | 120 | 108 ± 3.6 | 66.4 | – | 148 | 144 ± 7 | 92.8 ± 6.9 | 126 ± 2.9 |
| CC(=O)OC1(C(C)=O)CCC2C3C=C(C)C4=CC(=O)CCC4(C)C3CCC21C (stereo unspecified) [Megestrol Acetate] | 112 ± 6.4 | 121 | 106 ± 10 | 91.8 | – | 102 | 103 ± 16 | 93.7 ± 14 | 127.9 ± 0.7 |

| SMILES | cell viability (HCI01) | cell viability (HCI03) | cell viability (HCI09) | cell viability (HCI11) | cell viability (HCI13) | cell viability (HCI16) | cell viability (UCD52) | cell viability (WHIM2) | cell viability (WHIM30) |
| --- | --- | --- | --- | --- | --- | --- | --- | --- | --- |
| C[C@@H]1C[C@H]2[C@H]3CCC4=CC(=O)C=C[C@]4(C)[C@@]3(F)[C@@H](O)C[C@]2(C)[C@@]1(O)C(=O)CO [Dexamethasone (DHAP)] | 128 ± 28 | 138 | 148 ± 54 | 114 | – | 180 | 168.4 ± 1.4 | 83.4 ± 20 | 189 ± 29 |
| Cl.N=C(N=C(N)N)N1CCOCC1 [Moroxydine HCl] | 91.5 ± 36 | 114 | 92.5 ± 3.5 | 89.2 | – | 138 | 87.98 ± 0.46 | 70.25 ± 0.58 | 164.7 ± 0.024 |
| CC(C)c1cc(C(=O)N2Cc3ccc(CN4CCN(C)CC4)cc3C2)c(O)cc1O | 116 ± 49 | 43.7 | 25.4 ± 3.1 | 124 | – | 109 | 77.1 ± 2.9 | 75.3 ± 3.1 | 176 ± 25 |
| CC(C)(C#N)c1cc(Cn2cncn2)cc(C(C)(C)C#N)c1 [Anastrozole] | 160 ± 20 | 149 | 108 ± 23 | 120 | – | 120 | 111 ± 11 | 132 ± 22 | 124.2 ± 0.85 |
| COc1ccccc1OCC(O)CO (stereo unspecified) [Guaifensin] | 108 ± 4.8 | 131 | 112 ± 21 | 102 | – | 117 | 91.7 ± 1 | 95 ± 18 | 141 ± 10 |
| CC12CCC3c4ccc(O)cc4CCC3C1CCC2O (stereo unspecified) [Estradiol] | 99.8 ± 4.7 | 111 | 91.4 ± 4.4 | 93 | – | 91.4 | 85.9 ± 4.8 | 108 ± 28 | 74.2 ± 6.9 |
| CCC(=O)OCC(=O)C1(OC(=O)CC)C(C)CC2C3CCC4=CC(=O)C=CC4(C)C3(Cl)C(O)CC21C (stereo unspecified) [Beclomethasone dipropionate] | 131 ± 100 | 182 | 144 ± 8.8 | 123 | – | 175 | 133 ± 3.9 | 128 ± 3.2 | 123 ± 10 |
| C#CC1(O)CCC2C3CCC4=CC(=O)CCC4C3CCC21CC (stereo unspecified) [Levonorgestrel] | 88.7 ± 25 | 127 | 100 ± 12 | 88.5 | – | 121 | 83.6 ± 6.9 | 91.5 ± 9.7 | 155 ± 2.3 |
| O=NN(CCCl)C(=O)NCCCl [Carmustine] | 106 ± 24 | 166 | 99.9 ± 62 | 83.9 | 134 ± 22 | – | 116 ± 5.4 | 96.23 ± 0.26 | 123 ± 8.1 |
| CCCc1nc2c(C)cc(-c3nc4ccccc4n3C)cc2n1Cc1ccc(-c2ccccc2C(=O)O)cc1 [Telmisattan] | 107 ± 23 | 111 | 113 ± 59 | 101 | – | 116 | 122.3 ± 0.62 | 85 ± 18 | 146 ± 1.6 |
| O[C@@H]1CO[C@H]2[C@@H]1OC[C@@H]2O [Isosorbide] | 115 ± 23 | 147 | 103 ± 2.9 | 102 | – | 116 | 99.9 ± 3.7 | 107.6 ± 0.11 | 112 ± 15 |
| CCCN(CCC)S(=O)(=O)c1ccc(C(=O)O)cc1 [Probenecid] | 102 ± 37 | 142 | 125 ± 6.3 | 94.6 | – | 145 | 113 ± 6.4 | 92.7 ± 6.9 | 155 ± 8.7 |
| Cl.O=C1NCC2(CCN(CCc3ccccc3)CC2)O1 [Fenspiride HCl] | 118 ± 42 | 126 | 101 ± 14 | 98.4 | – | 104 | 99.1 ± 6.4 | 98.1 ± 4.1 | 93.8 ± 14 |
| CCCc1nc(C(C)(C)O)c(C(=O)O)n1Cc1ccc(-c2ccccc2-c2nn[nH]n2)cc1 [Olmesartan] | 117 ± 4 | 121 | 130 ± 18 | 113 | – | 136 | 121 ± 15 | 91.2 ± 3.6 | 154 ± 25 |
| NCC(O)c1ccc(O)c(O)c1.O.O=C(O)C(O)C(O)C(=O)O (stereo unspecified) [Noradrenaline bitartrate monohydrate] | 86.8 ± 21 | 152 | 133 ± 34 | 124 | – | 160 | 142 ± 4.8 | 73 ± 14 | – |
| NS(=O)(=O)c1cc2c(cc1Cl)NCNS2(=O)=O [Hydrochlorothiazide] | 95 ± 30 | 106 | 134 ± 72 | 92.7 | – | 177 | 105 ± 3 | 101 ± 3.8 | 139 ± 11 |
| CC12CCC3c4ccc(O)cc4CCC3C1CCC2=O (stereo unspecified) [Estrone] | 99.5 ± 6.1 | 112 | 97.3 ± 9.7 | 102 | – | 89.5 | 87.3 ± 6.6 | 113 ± 22 | 153 ± 14 |
| CCCC1O[C@@H]2C[C@H]3[C@@H]4CCC5=CC(=O)C=C[C@]5(C)[C@H]4[C@@H](O)C[C@]3(C)[C@]2(C(=O)CO)O1 (stereo partly specified) [Budesonide] | 113 ± 30 | 102 | 164 ± 40 | 140 | – | 173 | 141 ± 9.5 | 74.4 ± 20 | – |
